The nature of assay [1]: NCI Yeast Anticancer Drug Screen. Data for the rad50 strain (AID 155).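 Further: 0% = growth of vehicle-only cultures of the same strain.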 The conditions noted are these: S. cerevisiae rad50 strain growth inhibition; at 50.0 µM; stronger effect = higher value. A digest of the protocol: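 Vehicle-treated cultures provide the reference for the growth inhibition reported for compound-exposed, repair-deficient yeast.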
Assay [2] in a line: NCI Yeast Anticancer Drug Screen. Data for the mec2-1 strain (AID 157). The note with it: S. cerevisiae mec2-1 strain, at 50.0 µM, stronger effect = higher value. A digest of the protocol:
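Vehicle-treated cultures served as reference for growth inhibition of compound-exposed mec2-1 yeast.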

A short description of assay [3]: NCI Yeast Anticancer Drug Screen. Data for the sgs1 mgt1 strain (AID 161).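 Further: 0% = growth of cultures given vehicle only.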 The conditions noted are these: S. cerevisiae sgs1 mgt1 strain, at 50.0 µM, stronger effect = higher value. A digest of the protocol:
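Genetically altered yeast, compound exposure, growth inhibition relative to vehicle.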

Assay [4] is described as follows: NCI Yeast Anticancer Drug Screen. Data for the cln2 rad14 strain (AID 165).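 Further: 0% = growth equal to vehicle treated cultures.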 The conditions noted are these: S. cerevisiae cln2 rad14 strain, at 50.0 µM, stronger effect = higher value. In a few lines:
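Each compound was tested on cln2 rad14 yeast. Inhibition of growth was calculated against vehicle-exposed controls.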

Assay [5] in a line: NCI Yeast Anticancer Drug Screen. Data for the bub3 strain (AID 167). The conditions noted are these: S. cerevisiae bub3 mutant strain, at 50.0 µM, stronger effect = higher value. In a few lines: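 Mutant yeast screening strain plus compound; vehicle-treated cultures serve as the 0% inhibition reference.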
The nature of assay [6]: NCI Yeast Anticancer Drug Screen. Data for the mlh1 rad18 strain (AID 175). The conditions noted are these: S. cerevisiae mlh1 rad18 strain growth inhibition; at 50.0 µM; stronger effect = higher value. A digest of the protocol:
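Vehicle-treated cultures served as the reference for growth inhibition in a yeast strain carrying DNA damage repair alterations exposed to each compound.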

The panel holds about 79,000 compounds, 15% with a hit somewhere; the sample as a whole holds those more often. Unmarked numbers belong to inactive results. Activity calls are given as the source filed them. No stated cut-off is given here; in the data, active means growth inhibition above about 70%; inactive means the rest.

Regarding `CCCCCCCCCCCCCCCCOc1ccc(N)cc1`, the growth inhibition was 11.7% in assay [1]; 6.05% in assay [2]; -16.3% in assay [3]; -41.2% in assay [4]; 19% in assay [5]; 1.1% in assay [6].
On to `C=CCCCCCCCCC(=O)N(CC#N)CC(C)C`, for which the growth inhibition in assay [1] is 79.1% (active); in assay [2] it was 82% (active); in assay [3] it was 91.5% (active); in assay [4], 76% (active); in assay [5] it was 87.2% (active); in assay [6], 91.5% (active).
`COc1cc(OC)c2c3c(OC)cc(OC)c4c(=O)c(O)c(C[C@@H](C)O)c(c5c(C[C@@H](C)O)c(O)c(=O)c1c25)c43`: the growth inhibition in assay [1] was 66.8%; in assay [2], 46.4%; in assay [3], 37%; in assay [4], -4.45%; in assay [5], 34.4%; in assay [6], 54.9%.
Regarding `O=c1c(Cl)cc(Cl)cn1S(=O)(=O)c1ccc([N+](=O)[O-])cc1`, the growth inhibition in assay [1] was 99.1% (active); in assay [2], 95.3% (active); in assay [3] it was 98.9% (active); in assay [4] it was 98.7% (active); in assay [5] it was 97.7% (active); in assay [6], 98.9% (active).
As for `Cc1cc(C)c(S(=O)(=O)ONC(=O)OC(C)(C)C)c(C)c1`, the growth inhibition was 11.8% in assay [1]; -3.9% in assay [2]; -4% in assay [3]; 4.9% in assay [4]; 11.2% in assay [5]; -8.1% in assay [6].
Regarding `CCCC1(CC)COC(c2ccc(C)cc2)OC1` (stereo unspecified), the growth inhibition in assay [1] was 13.8%; in assay [2], 0.9%; in assay [3] it was -7.6%; in assay [4], 5.85%; in assay [5] it was 11.8%; in assay [6], 3.35%.
Regarding `CCCCCCSCCO`, the growth inhibition in assay [1] was -13.2%; in assay [2] it was -35%; in assay [3] it was -11.9%; in assay [4], 23.6%; in assay [5] it was -30.9%; in assay [6], 2.55%.
Regarding `Cn1cnc([N+](=O)[O-])c1/N=C/c1ccccc1`, the growth inhibition is 0.1% in assay [1]; 2.95% in assay [2]; -3.95% in assay [3]; -41.3% in assay [4]; -28.5% in assay [5]; -6.5% in assay [6].
As to `CC1=CC(=O)C(O)C2(C)C(CCC3(C)OCCO3)C=C(O[Si](C)(C)C(C)(C)C)CC12` (stereo unspecified), the growth inhibition was 21.6% in assay [1]; -2.5% in assay [2]; 1.2% in assay [3]; 18.4% in assay [4]; 5.15% in assay [5]; 7% in assay [6].
On to `NNC(=O)c1csnn1`, for which the growth inhibition in assay [1] was -24.6%; in assay [2] it was -22.6%; in assay [3] it was -24.5%; in assay [4], -25.4%; in assay [5], -23.6%; in assay [6] it was -7%.
`CN(CCO)c1cnn(CCO)c(=O)c1Cl`: the growth inhibition in assay [1] was -14.9%; in assay [2], -8.25%; in assay [3], -17.6%; in assay [4], -6.15%; in assay [5], 8.2%; in assay [6], -7.45%.
Regarding `Fc1nc2nc(C(F)(F)F)[nH]c2nc1F`, the growth inhibition is 15.8% in assay [1]; -0.85% in assay [2]; -23.9% in assay [3]; -59.5% in assay [4]; 0.85% in assay [5]; 7.6% in assay [6].
As for `CC(=O)Nc1ccc(NC(=O)C2CC3C=CC2C3)cc1` (stereo unspecified), the growth inhibition in assay [1] was 7.55%; in assay [2] it was -11%; in assay [3], -33%; in assay [4], 3.1%; in assay [5], -10.7%; in assay [6] it was 23.2%.
Take `CC(=O)C1CCC2C3C=C(C)C4=CC(=O)CCC4(C)C3(F)C(=O)CC12C` (stereo unspecified): the growth inhibition is 13.8% in assay [1]; -12.2% in assay [2]; 6% in assay [3]; -13.1% in assay [4]; 14.2% in assay [5]; 15.9% in assay [6].
In the case of `CCCCCCCCC1C(CCCCCCCC(=O)N(CC)CCCOCC)C2(Cl)C(Cl)=C(Cl)C1(Cl)C2(Cl)Cl` (stereo unspecified), the growth inhibition in assay [1] is 3.45%; in assay [2] it was 4.65%; in assay [3] it was 13.9%; in assay [4], -10.6%; in assay [5] it was -6.35%; in assay [6], 16.4%.
In the case of `CC(=O)c1cccc(NC(=O)Oc2ccc(Cl)cc2Cc2ccccc2)c1`, the growth inhibition in assay [1] is 99.1% (active); in assay [2] it was 50.2%; in assay [3] it was 64.1%; in assay [4], 99.5% (active); in assay [5], 99.4% (active); in assay [6] it was 99% (active).
On to `Nc1cccc(C(=O)Nc2ccc3c(O)cc(S(=O)(=O)O)cc3c2)c1`, for which the growth inhibition is 15.2% in assay [1]; -3.1% in assay [2]; 11.9% in assay [3]; -30.4% in assay [4]; -12.4% in assay [5]; 7.05% in assay [6].
For `CN(C)CCOc1cccc(OCCN(C)C)n1`, the growth inhibition in assay [1] is 10.7%; in assay [2], -3.25%; in assay [3], 3.2%; in assay [4], 1.1%; in assay [5], 9.35%; in assay [6] it was 8.7%.
For `O=c1c2ccccc2nc(-c2ccccc2Cl)n1NCC1(O)OCC(O)C(O)C1O` (stereo unspecified), the growth inhibition in assay [1] is 12%; in assay [2] it was 5.2%; in assay [3], 16.6%; in assay [4] it was -13.2%; in assay [5], -1.2%; in assay [6], 3.25%.
Consider `COc1ccc(N2C(=O)c3c(c4[nH]c5ccccc5c4c4ccc(C(C)(C)C)cc34)C2=O)cc1`, for which the growth inhibition is 5.5% in assay [1]; -1.2% in assay [2]; 22.6% in assay [3]; 19.6% in assay [4]; -10.3% in assay [5]; -2.2% in assay [6].
Regarding `CC(C)C(=O)Nc1cccc([N+](=O)[O-])c1`, the growth inhibition is -2.1% in assay [1]; -8.75% in assay [2]; 6.75% in assay [3]; -24.6% in assay [4]; -6.85% in assay [5]; -7.6% in assay [6].

(Values after PubChem BioAssay (NCI).)
